Unmarked numbers belong to inactive results. Calls of active or inactive are those of the source. The rule behind the calls is not given here.

For orientation: IC50 means the concentration that inhibits the measured activity by half.

The assay can be described thus: XO enzyme superoxide output inhibition – biochemical, IC50, set 2, NOX1 inhibitor project, late-stage follow-up (AID 435009). Conditions: Xanthine oxidase enzyme assay, ROS/superoxide detection.
Turning to `Fc1ccc(NC(=S)NNC(=S)Nc2ccccc2)cc1`, the IC50 is 500 nM (active).
On to `FC(F)(F)c1ccc2c(c1)Nc1ccccc1S2`, for which the IC50 is 5000 nM (active).
Under `COc1cc(-c2nc(-c3ccccc3)c(-c3ccccc3)[nH]2)ccc1O` stands 10 nM (active); under `Oc1c(Br)cc(/C=N/Nc2c(Cl)cncc2Cl)cc1Br`, above 5000 nM.
Turning to `CN(C)c1ccc(NC(=O)Nc2ccc(OCc3ccccc3)cc2)cc1`, the IC50 is 1300 nM (active).
In the case of `CSc1ccc(NC(=O)Nc2ccc(N(C)C)cc2)cc1`, the half-inhibitory concentration (IC50) is 1200 nM (active).
Consider `Cc1cc(Cl)ccc1NC(=S)NNC(=S)Nc1ccc(F)cc1`, for which the IC50 is 3300 nM (active).
The result for `CN(C)c1ccc(/C=N/Nc2c(Cl)cncc2Cl)cc1` reads above 5000 nM; that for `COc1cc(-c2nc(-c3ccccc3)c(-c3ccccc3)[nH]2)cc(OC)c1O`, 900 nM (active).

The values above are taken from PubChem BioAssay AID435009 (The Scripps Research Institute Molecular Screening Center, 2010).
